Key:
Experiment in all cases: log2 ratio of Biotin-Ahx-Ub-VS probe labelling (fragment/DMSO); higher = less target engagement (more negative = stronger competition), active = hit call of the paper (q ≤ 0.05, log2 ratio ≤ -1)
Conditions in all cases: compound concentration: 200 uM; treatment time: 3 h
USP42 = biological target: T1, USP42 (UniProt Q9H9J4)
T1 sequence (whole entry): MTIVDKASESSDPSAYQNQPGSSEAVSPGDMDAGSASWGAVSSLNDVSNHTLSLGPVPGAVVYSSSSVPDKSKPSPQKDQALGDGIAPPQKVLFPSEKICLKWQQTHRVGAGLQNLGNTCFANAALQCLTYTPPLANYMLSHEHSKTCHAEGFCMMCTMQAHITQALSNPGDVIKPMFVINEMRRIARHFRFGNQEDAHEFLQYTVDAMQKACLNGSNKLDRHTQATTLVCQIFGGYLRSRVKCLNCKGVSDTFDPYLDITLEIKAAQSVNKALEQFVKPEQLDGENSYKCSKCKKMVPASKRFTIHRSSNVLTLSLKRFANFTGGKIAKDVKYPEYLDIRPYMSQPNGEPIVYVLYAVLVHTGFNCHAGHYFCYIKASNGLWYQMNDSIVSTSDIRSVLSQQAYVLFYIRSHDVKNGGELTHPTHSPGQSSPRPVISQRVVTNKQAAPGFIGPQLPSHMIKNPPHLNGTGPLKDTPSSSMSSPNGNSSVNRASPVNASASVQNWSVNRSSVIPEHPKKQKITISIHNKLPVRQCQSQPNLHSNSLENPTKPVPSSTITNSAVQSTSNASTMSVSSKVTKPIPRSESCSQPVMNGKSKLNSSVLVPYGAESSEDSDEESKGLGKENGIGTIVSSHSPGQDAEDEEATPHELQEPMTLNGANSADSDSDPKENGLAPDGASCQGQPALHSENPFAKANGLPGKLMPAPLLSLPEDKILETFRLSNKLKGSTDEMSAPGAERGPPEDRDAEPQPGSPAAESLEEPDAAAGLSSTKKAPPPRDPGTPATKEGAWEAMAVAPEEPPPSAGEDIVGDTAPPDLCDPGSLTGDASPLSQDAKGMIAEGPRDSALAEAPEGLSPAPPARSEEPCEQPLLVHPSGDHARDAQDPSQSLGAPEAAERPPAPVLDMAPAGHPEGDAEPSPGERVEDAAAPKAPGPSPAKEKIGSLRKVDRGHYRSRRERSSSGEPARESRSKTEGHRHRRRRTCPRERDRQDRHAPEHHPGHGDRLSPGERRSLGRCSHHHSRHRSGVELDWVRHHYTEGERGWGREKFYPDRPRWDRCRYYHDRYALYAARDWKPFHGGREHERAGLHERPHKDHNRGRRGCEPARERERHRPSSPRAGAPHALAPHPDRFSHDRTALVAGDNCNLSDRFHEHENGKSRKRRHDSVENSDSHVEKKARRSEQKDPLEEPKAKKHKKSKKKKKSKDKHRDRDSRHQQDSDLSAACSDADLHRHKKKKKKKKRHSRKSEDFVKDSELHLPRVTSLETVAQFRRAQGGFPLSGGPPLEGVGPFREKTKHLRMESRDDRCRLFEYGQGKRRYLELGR
In short: (§1)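 Each value is an average log2 ratio of fragment to vehicle, tested by unpaired t-test. The underlying Spectronaut label-free quantities were global-median-normalised, and only proteins with ≥2 unique peptides were included. Triplicate HEK293T lysate samples (495 µg) were exposed to fragment at 200 µM or vehicle for 3 h, then to Biotin-Ahx-Ub-VS at 0.5 µM final for 1 h, before NeutrAvidin enrichment of labelled DUBs, LysC and trypsin digestion, and diaPASEF LC-MS/MS.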

USP46 = USP46 (UniProt P62068)
USP46, sequence (P62068 whole entry): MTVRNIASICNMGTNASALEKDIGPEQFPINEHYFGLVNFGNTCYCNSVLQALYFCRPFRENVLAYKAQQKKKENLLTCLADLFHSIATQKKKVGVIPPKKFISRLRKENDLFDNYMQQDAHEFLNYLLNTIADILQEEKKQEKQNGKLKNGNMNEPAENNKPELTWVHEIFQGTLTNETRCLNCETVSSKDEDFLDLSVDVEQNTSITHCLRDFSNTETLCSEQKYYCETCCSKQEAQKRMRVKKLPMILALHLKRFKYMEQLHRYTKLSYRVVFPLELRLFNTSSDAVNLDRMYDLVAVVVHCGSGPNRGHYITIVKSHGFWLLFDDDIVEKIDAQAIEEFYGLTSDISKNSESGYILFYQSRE
In short: as §1

USP47 = biological target: T2, USP47 (UniProt Q96K76)
T2 sequence (whole entry): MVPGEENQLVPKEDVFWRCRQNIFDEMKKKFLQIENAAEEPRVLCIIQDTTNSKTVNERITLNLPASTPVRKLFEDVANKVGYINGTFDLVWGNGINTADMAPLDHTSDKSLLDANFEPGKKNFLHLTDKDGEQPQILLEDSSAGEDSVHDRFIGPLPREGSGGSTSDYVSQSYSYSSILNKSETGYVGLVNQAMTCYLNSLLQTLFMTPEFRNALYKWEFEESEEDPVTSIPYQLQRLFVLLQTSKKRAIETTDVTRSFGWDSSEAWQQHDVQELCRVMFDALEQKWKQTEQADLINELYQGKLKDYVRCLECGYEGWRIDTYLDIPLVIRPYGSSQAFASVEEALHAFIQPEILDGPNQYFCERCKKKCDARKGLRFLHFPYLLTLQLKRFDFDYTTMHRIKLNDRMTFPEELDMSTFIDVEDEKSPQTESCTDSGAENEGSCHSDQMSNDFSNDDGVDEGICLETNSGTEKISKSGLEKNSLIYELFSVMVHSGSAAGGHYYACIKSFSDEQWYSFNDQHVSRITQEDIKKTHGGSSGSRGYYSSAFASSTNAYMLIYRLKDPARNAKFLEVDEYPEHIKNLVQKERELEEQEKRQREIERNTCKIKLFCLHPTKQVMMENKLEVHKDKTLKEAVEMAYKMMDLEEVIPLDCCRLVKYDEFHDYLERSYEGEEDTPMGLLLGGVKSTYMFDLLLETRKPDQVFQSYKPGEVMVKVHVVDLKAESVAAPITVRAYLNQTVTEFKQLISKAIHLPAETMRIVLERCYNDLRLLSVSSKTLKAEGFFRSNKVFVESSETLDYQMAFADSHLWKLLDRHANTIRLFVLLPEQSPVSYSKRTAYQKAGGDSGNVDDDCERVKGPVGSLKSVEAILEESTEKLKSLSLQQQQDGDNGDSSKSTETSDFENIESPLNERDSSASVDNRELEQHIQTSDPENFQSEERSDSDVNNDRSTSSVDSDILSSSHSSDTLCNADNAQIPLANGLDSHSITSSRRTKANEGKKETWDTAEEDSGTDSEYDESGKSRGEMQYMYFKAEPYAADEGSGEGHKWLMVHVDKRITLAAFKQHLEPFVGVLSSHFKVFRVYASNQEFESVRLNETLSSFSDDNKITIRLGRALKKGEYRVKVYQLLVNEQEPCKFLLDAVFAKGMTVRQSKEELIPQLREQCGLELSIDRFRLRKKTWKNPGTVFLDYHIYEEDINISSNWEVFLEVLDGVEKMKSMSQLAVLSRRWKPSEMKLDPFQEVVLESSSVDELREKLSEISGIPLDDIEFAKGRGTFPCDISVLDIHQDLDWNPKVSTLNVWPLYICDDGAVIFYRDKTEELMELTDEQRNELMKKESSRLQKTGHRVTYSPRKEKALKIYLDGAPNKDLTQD
In short: as §1

USP48 = biological target: T3, USP48 (UniProt Q86UV5)
T3 sequence (whole entry): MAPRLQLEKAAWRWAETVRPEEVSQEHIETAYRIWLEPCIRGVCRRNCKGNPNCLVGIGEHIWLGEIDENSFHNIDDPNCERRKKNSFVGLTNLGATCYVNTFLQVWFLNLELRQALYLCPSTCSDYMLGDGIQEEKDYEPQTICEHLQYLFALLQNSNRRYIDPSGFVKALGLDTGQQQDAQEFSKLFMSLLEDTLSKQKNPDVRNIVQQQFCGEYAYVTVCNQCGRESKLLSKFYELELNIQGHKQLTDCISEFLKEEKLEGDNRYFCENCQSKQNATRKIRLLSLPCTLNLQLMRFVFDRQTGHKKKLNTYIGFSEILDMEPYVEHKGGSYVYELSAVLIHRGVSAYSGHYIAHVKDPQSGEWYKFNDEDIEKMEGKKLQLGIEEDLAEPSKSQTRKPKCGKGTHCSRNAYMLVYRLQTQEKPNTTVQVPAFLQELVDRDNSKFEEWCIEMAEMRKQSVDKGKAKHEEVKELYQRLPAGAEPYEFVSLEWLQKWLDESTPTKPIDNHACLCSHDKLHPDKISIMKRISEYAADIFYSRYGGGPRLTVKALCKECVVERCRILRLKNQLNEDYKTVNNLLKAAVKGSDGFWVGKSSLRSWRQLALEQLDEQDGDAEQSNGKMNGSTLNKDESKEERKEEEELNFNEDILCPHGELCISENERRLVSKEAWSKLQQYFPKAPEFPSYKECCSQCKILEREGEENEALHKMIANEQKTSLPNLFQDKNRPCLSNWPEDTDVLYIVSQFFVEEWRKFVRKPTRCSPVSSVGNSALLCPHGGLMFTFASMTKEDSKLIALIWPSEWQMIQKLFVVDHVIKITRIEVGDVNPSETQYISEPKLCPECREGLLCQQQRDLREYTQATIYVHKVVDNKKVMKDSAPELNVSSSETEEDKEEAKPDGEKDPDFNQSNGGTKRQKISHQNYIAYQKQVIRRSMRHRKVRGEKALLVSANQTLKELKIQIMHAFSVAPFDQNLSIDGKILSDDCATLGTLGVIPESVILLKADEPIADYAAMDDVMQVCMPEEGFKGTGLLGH
In short: as §1

USP5 = biological target: T4, USP5 (UniProt P45974)
T4 sequence (whole entry): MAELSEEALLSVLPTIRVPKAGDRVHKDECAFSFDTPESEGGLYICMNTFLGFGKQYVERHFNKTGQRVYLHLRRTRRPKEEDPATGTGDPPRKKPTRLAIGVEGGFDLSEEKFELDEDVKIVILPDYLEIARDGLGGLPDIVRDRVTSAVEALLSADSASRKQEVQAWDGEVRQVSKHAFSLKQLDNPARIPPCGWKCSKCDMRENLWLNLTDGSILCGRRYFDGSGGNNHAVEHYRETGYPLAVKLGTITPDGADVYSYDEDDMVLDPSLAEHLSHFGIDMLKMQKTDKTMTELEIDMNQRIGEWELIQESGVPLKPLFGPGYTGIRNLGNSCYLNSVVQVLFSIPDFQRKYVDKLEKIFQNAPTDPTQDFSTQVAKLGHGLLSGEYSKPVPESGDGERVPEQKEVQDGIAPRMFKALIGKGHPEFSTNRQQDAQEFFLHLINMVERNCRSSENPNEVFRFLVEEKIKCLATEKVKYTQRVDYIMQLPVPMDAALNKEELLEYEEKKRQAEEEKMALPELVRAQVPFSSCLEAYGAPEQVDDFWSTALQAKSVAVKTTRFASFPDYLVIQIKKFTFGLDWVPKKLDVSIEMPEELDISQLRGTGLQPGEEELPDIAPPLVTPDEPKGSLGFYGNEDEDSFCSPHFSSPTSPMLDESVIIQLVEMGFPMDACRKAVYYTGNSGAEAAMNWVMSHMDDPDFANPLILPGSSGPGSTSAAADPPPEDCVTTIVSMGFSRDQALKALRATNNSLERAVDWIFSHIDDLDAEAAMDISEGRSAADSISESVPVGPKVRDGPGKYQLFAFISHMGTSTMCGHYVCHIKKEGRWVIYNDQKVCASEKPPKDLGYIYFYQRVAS
In short: as §1

USP54 = USP54 (UniProt Q70EL1)
In short: as §1

USP7 = USP7 (UniProt Q93009)
USP7, sequence (Q93009 whole entry, looked up): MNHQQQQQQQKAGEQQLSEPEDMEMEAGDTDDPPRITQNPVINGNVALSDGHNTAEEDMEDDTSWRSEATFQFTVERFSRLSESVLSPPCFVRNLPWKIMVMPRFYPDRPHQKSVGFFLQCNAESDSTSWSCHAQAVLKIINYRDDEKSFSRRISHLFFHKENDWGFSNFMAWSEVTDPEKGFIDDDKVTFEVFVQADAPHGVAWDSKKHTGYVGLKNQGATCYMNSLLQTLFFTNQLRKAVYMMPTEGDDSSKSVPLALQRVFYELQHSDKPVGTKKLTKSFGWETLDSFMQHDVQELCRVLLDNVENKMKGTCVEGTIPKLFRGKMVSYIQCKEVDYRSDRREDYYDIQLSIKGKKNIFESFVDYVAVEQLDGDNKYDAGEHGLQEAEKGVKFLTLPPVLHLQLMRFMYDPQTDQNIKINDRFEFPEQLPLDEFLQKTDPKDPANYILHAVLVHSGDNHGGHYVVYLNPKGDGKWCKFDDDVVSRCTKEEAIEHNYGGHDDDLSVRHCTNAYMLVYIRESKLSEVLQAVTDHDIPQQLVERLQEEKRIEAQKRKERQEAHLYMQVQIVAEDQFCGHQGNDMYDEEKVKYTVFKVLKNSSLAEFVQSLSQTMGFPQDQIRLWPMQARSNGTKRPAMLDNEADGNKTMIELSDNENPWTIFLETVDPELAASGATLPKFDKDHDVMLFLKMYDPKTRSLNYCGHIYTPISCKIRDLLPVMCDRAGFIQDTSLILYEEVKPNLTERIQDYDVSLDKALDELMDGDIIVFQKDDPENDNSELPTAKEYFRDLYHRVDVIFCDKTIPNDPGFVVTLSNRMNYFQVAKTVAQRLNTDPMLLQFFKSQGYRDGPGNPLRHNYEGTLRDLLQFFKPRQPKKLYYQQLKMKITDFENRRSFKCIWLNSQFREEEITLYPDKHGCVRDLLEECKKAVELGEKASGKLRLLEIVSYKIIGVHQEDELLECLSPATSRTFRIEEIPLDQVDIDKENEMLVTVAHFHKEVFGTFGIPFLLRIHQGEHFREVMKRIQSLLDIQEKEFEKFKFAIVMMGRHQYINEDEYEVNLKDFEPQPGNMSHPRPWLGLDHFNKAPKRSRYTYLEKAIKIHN
In short: as §1

USP8 = biological target: T5, USP8 (UniProt P40818)
T5 sequence (whole entry): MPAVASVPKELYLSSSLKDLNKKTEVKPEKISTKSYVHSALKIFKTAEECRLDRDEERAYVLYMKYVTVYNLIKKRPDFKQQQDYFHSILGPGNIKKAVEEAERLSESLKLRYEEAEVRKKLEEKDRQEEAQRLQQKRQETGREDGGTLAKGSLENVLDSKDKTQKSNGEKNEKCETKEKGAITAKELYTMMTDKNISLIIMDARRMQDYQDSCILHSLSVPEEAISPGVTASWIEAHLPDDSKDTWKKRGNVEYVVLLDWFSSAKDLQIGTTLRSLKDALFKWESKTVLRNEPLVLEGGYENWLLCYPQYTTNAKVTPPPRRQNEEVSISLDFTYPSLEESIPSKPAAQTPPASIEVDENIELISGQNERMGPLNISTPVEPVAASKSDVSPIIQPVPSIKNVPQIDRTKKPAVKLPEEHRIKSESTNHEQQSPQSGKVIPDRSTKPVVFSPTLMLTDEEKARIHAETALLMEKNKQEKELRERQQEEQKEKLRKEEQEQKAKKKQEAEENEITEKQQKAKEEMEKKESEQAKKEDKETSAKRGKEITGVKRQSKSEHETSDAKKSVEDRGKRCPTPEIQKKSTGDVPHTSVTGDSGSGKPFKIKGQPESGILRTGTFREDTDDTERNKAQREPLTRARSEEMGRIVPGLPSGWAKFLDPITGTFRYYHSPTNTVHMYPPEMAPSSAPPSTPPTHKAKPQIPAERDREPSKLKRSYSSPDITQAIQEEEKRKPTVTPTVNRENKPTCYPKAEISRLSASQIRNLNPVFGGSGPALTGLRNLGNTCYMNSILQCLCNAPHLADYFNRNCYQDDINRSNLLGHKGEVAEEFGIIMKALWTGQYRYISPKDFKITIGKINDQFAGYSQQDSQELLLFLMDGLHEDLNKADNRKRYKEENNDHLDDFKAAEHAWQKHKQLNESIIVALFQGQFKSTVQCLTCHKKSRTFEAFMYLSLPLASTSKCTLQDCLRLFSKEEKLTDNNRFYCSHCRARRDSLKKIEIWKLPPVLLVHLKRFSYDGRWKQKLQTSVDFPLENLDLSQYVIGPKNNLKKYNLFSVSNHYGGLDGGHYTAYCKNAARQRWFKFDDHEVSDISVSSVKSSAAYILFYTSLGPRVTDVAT
In short: as §1

USP9X = USP9X (UniProt Q93008)
USP9X, sequence (Q93008 whole entry): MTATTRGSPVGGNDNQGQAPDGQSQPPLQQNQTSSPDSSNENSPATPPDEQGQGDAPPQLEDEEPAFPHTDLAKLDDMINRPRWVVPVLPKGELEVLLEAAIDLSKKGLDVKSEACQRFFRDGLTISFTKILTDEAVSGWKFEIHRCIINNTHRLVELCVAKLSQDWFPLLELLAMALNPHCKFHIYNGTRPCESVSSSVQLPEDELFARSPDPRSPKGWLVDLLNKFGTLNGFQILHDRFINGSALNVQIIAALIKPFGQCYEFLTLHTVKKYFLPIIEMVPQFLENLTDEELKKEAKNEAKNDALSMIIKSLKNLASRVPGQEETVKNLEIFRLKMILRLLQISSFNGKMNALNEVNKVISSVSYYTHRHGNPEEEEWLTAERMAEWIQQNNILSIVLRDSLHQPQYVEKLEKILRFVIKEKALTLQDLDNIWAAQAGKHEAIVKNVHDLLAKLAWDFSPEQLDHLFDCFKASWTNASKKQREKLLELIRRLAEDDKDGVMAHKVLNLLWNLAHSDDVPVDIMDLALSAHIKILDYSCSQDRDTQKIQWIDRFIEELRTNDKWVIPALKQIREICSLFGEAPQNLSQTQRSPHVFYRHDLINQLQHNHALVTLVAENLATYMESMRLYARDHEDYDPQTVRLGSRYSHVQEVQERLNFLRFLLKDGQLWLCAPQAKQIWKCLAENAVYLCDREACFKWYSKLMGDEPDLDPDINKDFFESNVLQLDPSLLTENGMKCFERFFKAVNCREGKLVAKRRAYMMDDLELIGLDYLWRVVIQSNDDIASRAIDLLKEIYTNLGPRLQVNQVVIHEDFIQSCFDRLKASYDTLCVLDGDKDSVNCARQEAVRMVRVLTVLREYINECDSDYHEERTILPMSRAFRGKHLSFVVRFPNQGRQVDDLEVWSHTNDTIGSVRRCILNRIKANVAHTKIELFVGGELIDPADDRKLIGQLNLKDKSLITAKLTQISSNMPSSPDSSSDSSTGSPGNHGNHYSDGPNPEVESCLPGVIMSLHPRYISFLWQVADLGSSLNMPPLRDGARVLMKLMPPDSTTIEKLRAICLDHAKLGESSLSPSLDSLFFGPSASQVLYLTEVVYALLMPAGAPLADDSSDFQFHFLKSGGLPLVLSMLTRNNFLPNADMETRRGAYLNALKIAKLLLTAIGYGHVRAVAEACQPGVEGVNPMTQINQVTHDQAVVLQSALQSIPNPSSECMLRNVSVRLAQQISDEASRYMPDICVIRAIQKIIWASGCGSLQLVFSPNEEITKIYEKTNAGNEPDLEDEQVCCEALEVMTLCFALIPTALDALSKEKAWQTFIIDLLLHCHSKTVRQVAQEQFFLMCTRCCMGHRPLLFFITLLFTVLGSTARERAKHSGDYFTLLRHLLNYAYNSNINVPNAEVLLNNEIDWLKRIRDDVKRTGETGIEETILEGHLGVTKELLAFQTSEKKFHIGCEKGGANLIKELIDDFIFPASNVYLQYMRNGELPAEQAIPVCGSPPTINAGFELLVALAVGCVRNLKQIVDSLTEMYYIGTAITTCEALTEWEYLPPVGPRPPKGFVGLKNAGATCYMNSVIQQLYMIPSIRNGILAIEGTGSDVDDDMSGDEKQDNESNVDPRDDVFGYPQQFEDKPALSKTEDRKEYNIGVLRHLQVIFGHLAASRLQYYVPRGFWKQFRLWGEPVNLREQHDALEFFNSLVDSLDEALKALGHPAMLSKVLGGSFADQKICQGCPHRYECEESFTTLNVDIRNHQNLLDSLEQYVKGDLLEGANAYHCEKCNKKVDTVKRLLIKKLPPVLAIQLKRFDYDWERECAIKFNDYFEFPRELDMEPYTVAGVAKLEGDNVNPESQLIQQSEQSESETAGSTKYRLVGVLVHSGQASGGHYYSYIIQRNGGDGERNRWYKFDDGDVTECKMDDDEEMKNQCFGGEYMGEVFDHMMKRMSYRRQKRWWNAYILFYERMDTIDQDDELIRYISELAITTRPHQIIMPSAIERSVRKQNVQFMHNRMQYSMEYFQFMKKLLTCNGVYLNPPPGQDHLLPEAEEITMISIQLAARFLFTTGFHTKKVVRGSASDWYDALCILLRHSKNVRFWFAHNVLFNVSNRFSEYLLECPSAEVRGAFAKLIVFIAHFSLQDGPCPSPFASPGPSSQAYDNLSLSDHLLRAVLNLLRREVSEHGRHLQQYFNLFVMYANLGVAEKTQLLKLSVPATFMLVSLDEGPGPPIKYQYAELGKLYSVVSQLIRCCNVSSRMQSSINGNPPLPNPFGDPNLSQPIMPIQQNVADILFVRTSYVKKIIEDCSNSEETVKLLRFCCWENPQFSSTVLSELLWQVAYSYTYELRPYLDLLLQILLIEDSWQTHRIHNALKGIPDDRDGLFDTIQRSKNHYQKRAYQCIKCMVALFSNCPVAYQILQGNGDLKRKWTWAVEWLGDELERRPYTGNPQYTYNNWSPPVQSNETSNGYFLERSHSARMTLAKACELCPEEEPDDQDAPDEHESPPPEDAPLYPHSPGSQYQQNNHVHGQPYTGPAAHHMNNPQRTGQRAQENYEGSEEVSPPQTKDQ
In short: as §1

UniProt O00487 = biological target: UniProt O00487
UniProt O00487, sequence (O00487 whole entry): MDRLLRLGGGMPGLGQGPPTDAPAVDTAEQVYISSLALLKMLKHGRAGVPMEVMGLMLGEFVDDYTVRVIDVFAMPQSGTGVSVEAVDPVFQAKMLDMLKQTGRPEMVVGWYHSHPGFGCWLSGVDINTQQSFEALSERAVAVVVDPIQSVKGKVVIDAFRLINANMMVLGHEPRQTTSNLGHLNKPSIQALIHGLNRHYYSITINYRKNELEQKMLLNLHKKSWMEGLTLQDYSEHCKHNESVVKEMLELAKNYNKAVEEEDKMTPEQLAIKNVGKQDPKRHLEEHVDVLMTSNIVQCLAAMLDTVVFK
In short: as §1

Measured: log2 ratio of Biotin-Ahx-Ub-VS probe labelling

CCN(Cc1ccc(C#N)cc1F)C(=O)CCl
inactive: USP42 -0.249 | USP46 -0.114 | USP47 -0.791 | USP5 0.258 | USP54 0.521 | USP8 -0.229 | USP9X -0.229 | UniProt O00487 -0.0587
active: USP48 -1.26 | USP7 -1.26

Reference: the supplement of paper PMC11732987, “Enantioselective OTUD7B fragment discovery through chemoproteomics screening and high-throughput optimisation” (Communications Chemistry, 2025)
